# POLB inh = inhibitors of human DNA polymerase beta. P06746. Pol beta primer extension/strand displacement, fluorescence kinetic. Potency, µM (doses to about 114 µM), without a hit: at the top dose activity change, negative = inhibition, hits mostly inhibitors. actives 1.3% (n = 340,000). AID 485314; note: potency is the fitted concentration of half-maximal effect; % is set by controls: 0 for no effect and ±100 for the full control effect
#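 Curves were derived by four-parameter Hill fits of normalized qHTS data. The kinetic fluorescent primer-extension read was taken at 0 and 10 min after 50 nM substrate, following a 15 min room-temperature preincubation of 10 nM enzyme with compounds.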
# Pol kappa inh = blocks human DNA polymerase kappa activity | Q9UBT6 | purified Pol kappa, fluorescent DNA synthesis assay, 10 min | Potency, µM (top dose mostly 107 µM), for inactives: top-dose activity, negative = inhibition, actives largely listed as inhibitors | actives 0.53% (n = 400,000) | AID 588579; note: potency is the fitted concentration of half-maximal effect; % is set by controls: 0 for no effect and ±100 for the full control effect
#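 Inhibition of 10 nM Pol kappa is measured by a fluorescent read-out at 0 and 10 min following addition of 50 nM substrate (final), with a 15-min room-temperature compound preincubation.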
# Pol eta inh = DNA polymerase eta (human) inhibition; Potency, µM (highest dose often 114 µM), for the others: at the top dose activity change, negative = inhibition, actives largely listed as inhibitors; actives 1.2% (n = 390,000); recombinant Pol eta, fluorescent DNA replication assay; note: potency is the fitted concentration of half-maximal effect; % is set by controls: 0 for no effect and ±100 for the full control effect
#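 Pol eta (10 nM) was preincubated with compounds for 15 min at room temperature, after which fluorescent replication substrate (50 nM final) was added to start the reaction. Fluorescence was read kinetically at 0 and 10 min.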
# POLI inh = DNA polymerase iota (human) inhibition; Q9UNA4; Pol iota fluorescent replication assay, 10 min; Potency, µM (doses to about 115 µM), inactives show at the highest dose activity, negative = inhibition, hits mostly inhibitors; actives 1% (n = 390,000); AID 588590; note: potency is the fitted concentration of half-maximal effect
#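 Pol iota at 10 nM preincubated 15 min with compounds at room temperature; reaction started with fluorescent substrate, 50 nM final. Fluorescence read kinetically at 0 and 10 min; buffer-only wells as negative control.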
# ALOX12 inh = ALOX12 (human) lipoxygenase inhibition | P18054 | purified 12hLO, xylenol orange hydroperoxide absorbance | Potency, µM (highest dose often 108 µM), for the others: at the top dose activity change, negative = inhibition, most hits filed as inhibitors | actives 1.1% (n = 580,000); note: potency is the fitted concentration of half-maximal effect; % is set by controls: 0 for no effect and ±100 for the full control effect
# Target sequence (P18054 whole entry, looked up): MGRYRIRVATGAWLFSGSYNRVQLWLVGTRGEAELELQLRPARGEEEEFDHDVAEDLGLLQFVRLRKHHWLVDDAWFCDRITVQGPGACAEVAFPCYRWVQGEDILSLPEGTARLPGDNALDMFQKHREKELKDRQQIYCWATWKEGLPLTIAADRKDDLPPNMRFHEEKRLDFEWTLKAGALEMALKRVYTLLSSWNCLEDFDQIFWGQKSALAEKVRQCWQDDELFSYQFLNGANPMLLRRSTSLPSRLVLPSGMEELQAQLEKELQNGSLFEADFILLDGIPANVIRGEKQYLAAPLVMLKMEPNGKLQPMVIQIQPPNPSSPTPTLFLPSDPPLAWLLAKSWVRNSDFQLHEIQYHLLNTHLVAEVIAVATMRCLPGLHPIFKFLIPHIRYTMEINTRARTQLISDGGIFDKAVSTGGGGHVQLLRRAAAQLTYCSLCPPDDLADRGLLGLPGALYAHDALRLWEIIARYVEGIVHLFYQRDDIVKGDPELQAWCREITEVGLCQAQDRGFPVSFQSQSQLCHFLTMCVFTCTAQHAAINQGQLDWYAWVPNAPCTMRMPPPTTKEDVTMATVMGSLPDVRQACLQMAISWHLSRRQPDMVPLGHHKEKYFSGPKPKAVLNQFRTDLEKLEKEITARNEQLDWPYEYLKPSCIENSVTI
#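 Hydroperoxide product was detected by ferrous iron/xylenol orange as the 573 to 405 nm absorbance ratio. Arachidonic acid at 40 uM (final) was turned over for 30 min at room temperature by 150 nM human 12hLO, pH 7.0 Hepes buffer, after 15 min compound preincubation.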
# PI5P4Ka inh = blocks human PI5P4K alpha kinase activity; P48426; PI5P4Kalpha enzyme, ADP-Glo luminescence, 60 min; active compounds read low; max response, %; actives 1.2% (n = 330,000); AID 652105; active = max response of -50% or lower; inconclusive = between -30% and -50%; inactive = -30% or higher; note: value at the top dose of about 77 µM; % is set by controls: 0 for no effect and ±100 for the full control effect
#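 qHTS, 1536-well: enzyme/substrate mix, compound by pin tool, 5 microM ATP final; RT 60 min; ADP-Glo reagents 1 (45 min) then 2 (30 min); luminescence.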
# Starred values were filed as active, the others as inactive; ? = inconclusive; nt = no result shown; [ ] = another dose, or the depositor's remark. In the library only some 2.9% were active in any assay of this set; here they are far more common. Unless noted, calls come from the whole dose curve; as a rule, active = well fitted inhibition curve with a large enough effect; inconclusive = small, poorly fitted or top-dose-only effect, or another doubt; inactive = no such curve, though single readings can be large or run the other way.
SMILES,POLB inh,Pol kappa inh,Pol eta inh,POLI inh,ALOX12 inh,PI5P4Ka inh
COc1cccc(-n2c(SCC(=O)N3CCc4ccccc43)nnc2-c2c[nH]c3ccccc23)c1,-0.3%,-3.3%,-4.0%,-1.2%,15.6%,-0.7
O=C1NC(=S)/C(=C\c2ccc(-c3ccccc3Cl)o2)S1,39.8µM*,?,15.8µM*,?,35.5µM*,-68.5*
CN(CC(=O)Nc1n[nH]c(=S)s1)S(=O)(=O)c1cccc2cccnc12,-0.9%,1.1%,7.8%,?,?,-57.0*
O=C(CCS(=O)(=O)c1ccccc1)Nc1ccc(-c2nc3ccccc3s2)c(O)c1,5.0%,-5.5%,-8.1%,10.8%,-12.2%,6.1
Cc1nc2c3ccccc3nn2c(C)c1CCC(=O)Nc1cccc(F)c1,nt,nt,nt,nt,-12.0%,nt
CCOC(=O)C1CCN(c2cc(C)nc3nc(Cc4ccc(Cl)cc4)nn23)CC1,nt,nt,nt,nt,4.0%,nt
CCOC(=O)c1ccc(NC(=O)Nc2ccn(C)n2)cc1,30.0%,-16.7%,-3.6%,89.1µM*,-3.8%,nt
Cn1cccc1/C=C1\SC(=S)N(NC(=O)c2ccccc2O)C1=O,-13.5%,-18.2%,-9.1%,?,-14.7%,-13.4
Cc1cc(=O)oc2cc(NC(=S)NNC(=O)c3c(Cl)cnn3C)ccc12,13.9%,-6.1%,-15.9%,-0.1%,?,-52.5*
Cc1sc(-n2c(C)cc(/C=C3\SC(=S)NC3=O)c2C)c(C#N)c1C,31.6µM*,79.4µM*,22.4µM*,?,?,nt
O=C1NC(=Nc2ccccc2)S/C1=C\c1ccccc1,-1.0%,-9.3%,-11.5%,9.1%,-14.1%,-8.2
Cc1ccc(Nc2nnc(SC/C(O)=C(\C#N)c3nc4ccccc4[nH]3)s2)c(C)c1,-13.4%,-30.4%,31.6µM*,?,?,-60.0*
CC(=O)c1c(C)[nH]c(C(=O)OCC(=O)c2c[nH]c3ccccc23)c1C,nt,-5.7%,0.7%,79.4µM*,-22.7%,-1.2
O=C1OC2(c3ccccc31)c1ccccc1-c1ccccc12,nt,-13.2%,-7.7%,75.1%,13.1%,-1.7
O=C1OC(c2ccc3ccccc3c2O)(c2ccc3ccccc3c2O)c2ccccc21,nt,?,25.1µM*,?,6.31µM*,-79.4*
CC1=C(C(=O)OCc2ccccc2)C(c2ccc3c(c2)OCO3)NC(=O)N1CCCC(=O)O (centres undefined),nt,7.3%,-1.1%,-11.3%,-13.7%,-78.3*
N#CC1=C(S)N(c2ccc(F)cc2)C(c2ccco2)NC1=O (centres undefined),30.4%,-13.6%,-5.6%,143.2%,44.7µM*,-20.5
CCCCC(=O)N(C)Cc1ccc(OC)cc1,nt,nt,nt,nt,2.6%,nt
CC(=NNc1ccccc1)C(C)=NNc1ccccc1,nt,-8.1%,-8.3%,2.3%,39.8µM*,12.6
CC(CCc1ccccc1)NCC1CCCO1 (centres undefined),nt,nt,nt,nt,-48.9%,nt
CN(Cc1ccccc1)C(=O)C[C@@H]1O[C@H](CNC(=O)c2ccno2)[C@@H](O)[C@H]1O,nt,nt,nt,nt,28.2µM*,nt
Cc1ccc(C)n1-c1c(C(=O)NCCN2CCN(C)CC2)sc2ncccc12,nt,nt,nt,nt,9.2%,nt
CC1CCN(CCCNc2nc(-c3ccncc3)nc3ccccc23)CC1,nt,nt,nt,nt,4.5%,nt
COC(=O)c1ccc(C)c(NC(=O)c2csc(COc3ccc(C)cc3)n2)c1,nt,nt,nt,nt,-13.4%,nt
C[n+]1ccc(/C=C/c2ccc(Br)cc2)cc1,-31.5%,89.1µM*,-24.6%,?,-23.4%,-4.2
SMILES,POLB inh,Pol kappa inh,Pol eta inh,POLI inh,ALOX12 inh,PI5P4Ka inh
Cc1ccc(S(=O)(=O)/C=C/C#N)cc1,nt,-1.8%[60.1 µM],nt,nt,?,nt
COc1ccc(N=Cc2oc3ccc4ccccc4c3c2O)cc1,11.2µM*,-29.2%,-26.6%,?,-26.4%,0.8
Cc1ccc(/C=C/C(=O)NCC2COc3ccccc3O2)o1 (centres undefined),80.1%,-7.6%,-14.0%,35.0%,?,-69.9*
CCCNC(=O)N1CCN(Cc2nc(-c3ccc(OC)cc3)oc2C)CC1,nt,nt,nt,nt,-9.9%,nt
NC(=O)N/N=C/c1cn(-c2ccccc2)nc1-c1cccs1,-23.5%,-11.0%,-21.7%,35.5%,-4.1%,0.9
Clc1cccc(N/N=C/C(Br)=C/c2ccccc2)c1,nt,nt,nt,nt,11.2µM*,nt
O=C(Nc1cccc(Cl)c1)OCc1cnc(Cl)s1,-2.0%,-1.2%,-15.0%,0.9%,25.1µM*,2.6
O=C(NC1CCCC1)c1cc(Cl)nc2ccccc12,nt,nt,nt,nt,-12.0%,nt
CC(C)CNC(=O)COC(=O)c1c2c(nc3ccccc13)CCC2,39.8µM*,-32.6%,?,?,-29.8%,?
COC(=O)C1=C(C)N(c2ccc(C)c(C)c2)/C(=C/c2ccco2)C1=O,22.4µM*,-20.8%,-3.2%,?,nt,?
Cc1cccc(C(=O)Nc2nc3c(s2)CCCC3)c1,-21.2%,-5.3%,-14.1%,22.8%,-8.0%,nt
O=S1(=O)CC/C(=N\Nc2ccccc2)c2ccsc21,-0.8%,14.0%,-8.8%,-16.3%,35.5µM*,1.5
CCCNC(=S)Nc1ccc(Br)cc1,23.1%,-6.6%,-19.0%,-2.8%,?,-2.9
CC(N=Cc1cccc(O)c1O)c1ccccc1 (centres undefined),2.51µM*,12.6µM*,?,8.91µM*,nt,nt
Cc1ccc(-n2c(CCc3nc4ccccc4[nH]3)n[nH]c2=S)cc1,-1.0%,-6.4%,-5.5%,18.2%,?,-57.9*
OC[C@@H]1CN(Cc2ccccc2OC(F)(F)F)C[C@H]1c1ccncc1,nt,nt,nt,nt,15.2%,nt
O=C(COC(=O)/C=C/c1ccco1)Nc1ncc(Cl)cc1Cl,?,?,39.8µM*,35.5µM*,?,-19.5
CN(C)c1ccc(CN2CCNc3cc(Nc4ccccc4)ncc3C2)cc1,nt,nt,nt,nt,0.1%[176 µM],nt
CCC(C)NC(=O)[C@@H](NC(=O)N1CCn2c1nc1ccccc12)C(C)C (some centres undefined),nt,nt,nt,nt,27.4%,nt
CCOC(=O)C1(CCCc2ccccc2)CCN(C(=O)COC)CC1,24.0%,-15.4%,-17.5%,21.2%,0.4%,0.3
O=C(NCc1ccccc1)c1ccc(-c2ccccc2)s1,nt,nt,nt,nt,-23.2%,nt
O=C(NC1CCCCC1)C1CC1c1ccccc1 (centres undefined),nt,nt,nt,nt,1.4%,nt
O=C(Nc1nc(-c2c[nH]c3ccccc23)cs1)C1CCC1,nt,nt,nt,nt,50.1µM*,nt
CCCn1cnc2c1CN(S(=O)(=O)c1cccc3cccnc13)[C@H](C(=O)OC)C2,nt,nt,nt,nt,8.8%[176 µM],nt
COc1ccc(OC)c(NC(=O)c2nc3ccccc3nc2N2CCOCC2)c1,nt,nt,nt,nt,-36.5%,nt
